hcDAF-12 act = activates DAF-12 receptor from parasite H. contortus; HEK293 hcDAF-12 lit1-tk-luc reporter, luminescence; 0% DMSO, 100% Δ7-dafachronic acid; activation, % at 6.8 µM; actives 1.4% (n = 370,000); AID 652067;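 active means activation above the mean of all tested compounds plus 3 SD, cut at about 5.5% in these data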
DAX1 inh-1 = inhibitors of human orphan nuclear receptor DAX1 (NR0B1); inhibition, % at 6.75 µM; actives 0.99% (n = 340,000); AID 504766; HEK293 Gal4-DAX1 luciferase reporter, luminescence;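 active means inhibition above the mean over all tested compounds plus 3 SD, cut at about 4.2% in these data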;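 further: inhibition shows as a rise in luminescence from relieved DAX1 repression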
Target sequence (P51843 207-470 limits assumed): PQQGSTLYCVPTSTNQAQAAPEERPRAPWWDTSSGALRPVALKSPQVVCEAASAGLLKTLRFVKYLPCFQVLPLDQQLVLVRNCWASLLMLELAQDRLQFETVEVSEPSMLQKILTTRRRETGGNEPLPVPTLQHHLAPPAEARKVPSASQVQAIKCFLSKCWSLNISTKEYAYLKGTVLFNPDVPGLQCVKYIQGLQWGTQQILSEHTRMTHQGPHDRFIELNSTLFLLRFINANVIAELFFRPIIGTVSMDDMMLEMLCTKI
DAX1 inh-2 = DAX1 (NR0B1) inhibition, primary screen; HEK293T StAR-luciferase reporter, SF-1/DAX-1 repression relief; inhibition, % at 6.8 µM; actives 1.1% (n = 370,000);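 active means inhibition above the mean over all tested compounds plus 3 SD, cut at about 3.6% in these data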;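 further: higher inhibition means more luminescence from relief of DAX-1 repression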
ssDAF-12 act = activates DAF-12 receptor from parasite S. stercoralis; HEK293 ssDAF-12/GRIP1 lit1-tk-luc reporter, luminescence; % of 3 µM dafachronic acid response; activation, % at 6.8 µM; actives 1% (n = 370,000); AID 652126;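 active means activation above the mean over all tested compounds plus 3 SD, cut at about 0.9% in these data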
PolyA inhibitor = blocks polyadenylation in yeast reporter cells; S. cerevisiae SKY197-pL101 polyadenylation reporter, beta-gal luminescence; efflux-impaired pdr1/pdr3 knockout yeast; score 100 = 6 SD above DMSO; activity score, % at 12 µM; actives 0.02% (n = 300,000);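 active means lowest replicate activity score at least 50, where 100 means six control SD above control mean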;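 further: yeast exposed to compound for 9 h at 30 °C; higher score means more reporter readthrough which indicates perturbed polyadenylation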
hgDAF12 agonist = hgDAF-12 agonism, primary luciferase screen; actives 1.8% (n = 370,000); HEK293 GAL4-hgDAF12 UAS-luciferase reporter, agonist luminescence; normalized to butyrate control; AID 687014; activation, % at 6.8 µM;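 active means activation above a cutoff set at the mean of all screened compounds plus 3 SD, cut at about 10% in these data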
A number is an active result. Shown are actives, neighbours in structure and some others; about 4.1% of the full set was active somewhere.

Screening O=C(NC(=S)Nc1ccc2cn[nH]c2c1)c1ccccc1 returned hcDAF-12 act inactive, DAX1 inh-1 inactive, DAX1 inh-2 3.6, ssDAF-12 act inactive, PolyA inhibitor inactive and hgDAF12 agonist 12.
For Nc1nnc(SCc2cn3cc(Cl)ccc3n2)s1 the results were hcDAF-12 act inactive, DAX1 inh-1 inactive, DAX1 inh-2 inactive, ssDAF-12 act inactive, PolyA inhibitor inactive and hgDAF12 agonist 12.
Screening Cc1nc(-c2ccccc2)sc1C(=O)O returned hcDAF-12 act inactive, DAX1 inh-1 inactive, DAX1 inh-2 inactive, ssDAF-12 act inactive, PolyA inhibitor inactive and hgDAF12 agonist inactive.
`CC(C)C1C(=O)N(Cc2cn(CC3CCCCC3)nn2)CCS(=O)(=O)N1Cc1ccc(-c2ccc(Cl)nc2)cc1` (stereo not drawn) gave hcDAF-12 act inactive, DAX1 inh-1 inactive, DAX1 inh-2 4.4, ssDAF-12 act inactive and hgDAF12 agonist inactive.
Screening Cc1cccc(NC(=O)c2cc3ccccc3c(=O)o2)n1 returned hcDAF-12 act inactive, DAX1 inh-1 6.5, DAX1 inh-2 inactive, ssDAF-12 act inactive, PolyA inhibitor inactive and hgDAF12 agonist inactive.
Screening O=[N+]([O-])c1ccc(N2CCSCC2)cc1 returned hcDAF-12 act inactive, DAX1 inh-1 inactive, DAX1 inh-2 inactive, ssDAF-12 act inactive, PolyA inhibitor inactive and hgDAF12 agonist inactive.
`CN(C)c1ccc(/C=C/c2cccc[n+]2[O-])cc1` gave hcDAF-12 act 6.3, DAX1 inh-2 inactive, ssDAF-12 act inactive, PolyA inhibitor inactive and hgDAF12 agonist inactive.
O=C(Cc1ccccc1)N/N=C/c1ccc(OCC(=O)Nc2ccccc2)cc1 was read as hcDAF-12 act inactive, DAX1 inh-1 inactive, DAX1 inh-2 inactive, ssDAF-12 act inactive, PolyA inhibitor inactive and hgDAF12 agonist inactive.
`c1ccc(Nc2c(-c3ccco3)nc3ccccn23)cc1` gave hcDAF-12 act 6.0, DAX1 inh-1 inactive, DAX1 inh-2 inactive, ssDAF-12 act inactive, PolyA inhibitor inactive and hgDAF12 agonist inactive.
COc1ccc(/[N+]([O-])=C/c2ccoc2)cc1 was read as hcDAF-12 act inactive, DAX1 inh-1 inactive, DAX1 inh-2 inactive, ssDAF-12 act inactive and hgDAF12 agonist 10.9.
Cc1ccc(OCCn2c(=O)n(C)c3ccccc32)cc1 was read as hcDAF-12 act inactive, DAX1 inh-1 inactive, DAX1 inh-2 inactive, ssDAF-12 act inactive, PolyA inhibitor inactive and hgDAF12 agonist 13.
Cc1ccc(NC(=O)c2ccccc2OCc2ccc([N+](=O)[O-])cc2)nc1 was read as hcDAF-12 act inactive, DAX1 inh-1 inactive, DAX1 inh-2 inactive, ssDAF-12 act inactive, PolyA inhibitor inactive and hgDAF12 agonist inactive.
Screening COc1cccc(CNC(=O)[C@H]2CCCN2C(=O)[C@H]2CCCN2C(=O)c2cccc(Cl)c2)c1 returned hcDAF-12 act inactive, DAX1 inh-2 inactive, ssDAF-12 act inactive and hgDAF12 agonist inactive.
For Clc1ccc(-c2nc(-c3ccncc3)no2)c(Cl)c1 the results were hcDAF-12 act inactive, DAX1 inh-1 4.9, DAX1 inh-2 inactive, ssDAF-12 act inactive, PolyA inhibitor inactive and hgDAF12 agonist inactive.
Screening CC1C/C(=N/NC(=O)c2cccc(F)c2)c2ccc(O)cc2C1 (stereo not drawn) returned hcDAF-12 act inactive, DAX1 inh-1 inactive, DAX1 inh-2 inactive, ssDAF-12 act inactive, PolyA inhibitor inactive and hgDAF12 agonist 12.8.
Screening Cc1ccc(C(=O)OCc2nc3ccccc3s2)o1 returned hcDAF-12 act 5.8, DAX1 inh-1 inactive, DAX1 inh-2 inactive, ssDAF-12 act inactive, PolyA inhibitor inactive and hgDAF12 agonist inactive.
`Cc1cccc(N2C(=O)/C(=C\c3ccc(C(=O)O)cc3)c3ccccc3C2=O)c1` gave hcDAF-12 act inactive, DAX1 inh-1 inactive, DAX1 inh-2 inactive, ssDAF-12 act inactive, PolyA inhibitor inactive and hgDAF12 agonist inactive.
`O=C(/C=C/c1ccccc1)Nc1cccc(C(=O)O)c1` gave hcDAF-12 act inactive, DAX1 inh-1 inactive, DAX1 inh-2 4.4, ssDAF-12 act inactive, PolyA inhibitor inactive and hgDAF12 agonist 13.
`Cc1nc(-c2ccc(NC(=O)/C=C\C(=O)O)cc2)cs1` gave hcDAF-12 act inactive, DAX1 inh-1 inactive, DAX1 inh-2 inactive, ssDAF-12 act inactive, PolyA inhibitor inactive and hgDAF12 agonist inactive.
Screening CN1C(=O)/C(=C/c2ccc(O)c([N+](=O)[O-])c2)N(C)C1=S returned hcDAF-12 act inactive, DAX1 inh-1 4.2, DAX1 inh-2 inactive, ssDAF-12 act inactive, PolyA inhibitor inactive and hgDAF12 agonist inactive.
`O=C(O)c1cc(NC(=O)C2CCCO2)cc(C(=O)O)c1` (stereo not drawn) gave hcDAF-12 act inactive, DAX1 inh-1 inactive, DAX1 inh-2 inactive, ssDAF-12 act inactive, PolyA inhibitor inactive and hgDAF12 agonist inactive.
`O=C(O)c1cc(/C=C/c2ccc(N3CCOCC3)c([N+](=O)[O-])c2)nc2ccccc12` gave hcDAF-12 act inactive, DAX1 inh-1 inactive, DAX1 inh-2 inactive, ssDAF-12 act inactive, PolyA inhibitor inactive and hgDAF12 agonist inactive.
For COc1ccc(CCN2CC(C(=O)NCc3nc(C)c(C)s3)CCC2=O)cc1 (stereo not drawn) the results were hcDAF-12 act inactive, DAX1 inh-1 inactive, DAX1 inh-2 inactive, ssDAF-12 act inactive, PolyA inhibitor inactive and hgDAF12 agonist inactive.
`Cc1cc(C)c(S(=O)(=O)Cc2ccccc2)c(Cl)n1` gave hcDAF-12 act inactive, DAX1 inh-1 inactive, DAX1 inh-2 inactive, ssDAF-12 act inactive, PolyA inhibitor inactive and hgDAF12 agonist inactive.
Oc1ccc(-c2nn[nH]n2)c2cccnc12 was read as hcDAF-12 act inactive, ssDAF-12 act inactive and hgDAF12 agonist inactive.
Screening CCC(C#Cc1ccccc1)NCc1ccc(OC)cc1OC (stereo not drawn) returned hcDAF-12 act inactive, ssDAF-12 act inactive and hgDAF12 agonist inactive.
For C[C@@H]1CN(c2ccc(N3CCN(C(=O)OC(C)(C)C)C[C@@H]3C)cc2C#N)CCN1Cc1ccccc1 the results were hcDAF-12 act inactive, DAX1 inh-2 inactive, ssDAF-12 act inactive and hgDAF12 agonist inactive.
`O=C(NCCCN1CCOCC1)c1ccc2nc(Cc3ccccc3F)oc2c1` gave hcDAF-12 act inactive, DAX1 inh-1 inactive, DAX1 inh-2 4.2, ssDAF-12 act inactive, PolyA inhibitor inactive and hgDAF12 agonist inactive.
Cc1cc2ccccc2n1CCNC(=O)c1cccs1 was read as hcDAF-12 act inactive, DAX1 inh-1 inactive, DAX1 inh-2 inactive, ssDAF-12 act 1.6, PolyA inhibitor inactive and hgDAF12 agonist inactive.
For O=C(COc1cccnc1[N+](=O)[O-])Nc1ccc2c(c1)CCC2 the results were hcDAF-12 act inactive, DAX1 inh-1 inactive, DAX1 inh-2 inactive, ssDAF-12 act inactive, PolyA inhibitor inactive and hgDAF12 agonist inactive.
CCOc1ccc(NC(=O)CSc2nnc(CNC(=O)c3ccco3)o2)cc1 was read as hcDAF-12 act inactive, DAX1 inh-1 inactive, DAX1 inh-2 inactive, ssDAF-12 act inactive, PolyA inhibitor inactive and hgDAF12 agonist inactive.
